Several values for one entry are separate records, joined by “and”; a condition that tells them apart may be missing. Equal entries are not always repeated. Inconclusive results are not listed. Activity calls are given as the source filed them. Unless noted, calls follow the shape of the dose curve; as a rule, active = well fitted curve in the direction sought with a large enough effect; inconclusive = small, poorly fitted or top-dose-only effect, or another doubt; inactive = no such curve, though single readings can be large; an effect the other way counts as inactive or inconclusive.
Assays:
[1] = Cell Viability - BJ (AID 421; calls by dose curve;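 also: potency is read from the fitted curve at half-maximal effect; cells exposed to compound for 40 hours at 37 °C before readout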); details: BJ fibroblast viability, qHTS
Method in brief: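 Cytotoxicity in human BJ foreskin fibroblasts is scored as loss of cellular ATP after a 40-hour exposure, measured by luciferase luminescence. Controls are DMSO and 100 uM tamoxifen.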

[2] = Cell Viability - Jurkat (AID 426;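 active = dose-dependent loss of cell ATP signal giving a full or clear fitted curve, ranked by lower potency value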; also: potency is read from the fitted curve at half-maximal effect); details: qHTS
Method in brief: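 Jurkat (clone E6-1, human T-cell leukemia) cells, 5000/well in complete medium, were exposed to compound for 40 hr at 37 °C. Viability was read as intracellular ATP by CellTiter-Glo luminescence; AC50 came from Hill fits of concentration-response data.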

[3] = Cell Viability - Hek293 (AID 427;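 active = compounds whose dose-response curve shows a full or clear partial loss of cell viability, called from curve shape rather than a numeric limit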;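 also: potency is read from the fitted curve at half-maximal effect; cells exposed to compound for 40 hours at 37 °C before reading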); details: qHTS
Method in brief: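 qHTS, human embryonic kidney (adenovirus-transformed) cells; 40 hr cpd, 37 °C; CellTiter-Glo ATP luminescence. Norm: DMSO = 0, 100 uM tamoxifen = 100% inhibition. Hill-fit AC50.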

[4] = Cell Viability - SK-N-SH (AID 435; calls by dose curve;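 also: potency is read from the fitted curve at half-maximal effect; compound exposure lasted 40 h at 37 °C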); details: SK-N-SH neuroblastoma cell viability qHTS
Method in brief: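 SK-N-SH human neuroblastoma cells (1500/well) were exposed to compounds in complete medium for 40 h at 37 °C, and intracellular ATP was then measured by CellTiter-Glo luminescence. AC50 was taken from Hill fits, normalized to DMSO and 100 uM tamoxifen.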

[5] = Cell Viability - HUV-EC-C (AID 542); details: HUV-EC-C endothelial cell viability, qHTS; series mostly up to 92.2 µM; also: % is scaled to controls: 0 for no effect and ±100 for the full control effect; nearly all actives have a fitted effect of over 35% in size
Method in brief: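 HUV-EC-C normal human vascular endothelial cells, 1000 cells/well, pre-incubated 5 hr at 37 °C, then exposed to compounds for 40 hr at 37 °C in complete medium. Viability measured as intracellular ATP by CellTiter-Glo luminescence; AC50 from Hill fits.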

[6] = Cell Viability - H-4-II-E (AID 543); details: H-4-II-E rat hepatoma viability; series mostly up to 92.2 µM; also: % is scaled to controls: 0 for no effect and ±100 for the full control effect; nearly all actives have a fitted effect of over 35% in size
Method in brief: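 Rat hepatoma H-4-II-E cells (1500/well) were plated, incubated 5 hr at 37 °C, then exposed to compounds for 40 hr at 37 °C. Cellular ATP was read by CellTiter-Glo luminescence; AC50 came from Hill-equation fits of concentration-response data.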

[7] = Cell Viability - Renal Proximal Tubule (AID 545); details: renal proximal tubule cells viability; series mostly up to 91.7 µM;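 also: 0% = DMSO only and -100% = 100 µM tamoxifen; nearly all actives have a fitted effect of over 40% in size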
Method in brief: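 Primary rat renal proximal tubule cells (1000/well) were treated with compounds for 40 hr at 37 °C in complete medium. Intracellular ATP was measured by CellTiter-Glo luminescence, and AC50 values came from Hill-equation fits of concentration-response data.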

[8] = Cell Viability - LYMP2-015 (AID 971); details: LYMP2-015 lymphoblastoid cell viability; series mostly up to 92.2 µM;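 also: 0% = DMSO only and full effect = 92 µM tetraoctylammonium bromide; nearly all actives have a fitted effect of over 55% in size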
Method in brief: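 Human lymphoblastoid cells (2500/well) in complete medium were preincubated 5 hr at 37 C, then compound-treated 24 hr at 37 C. Intracellular ATP was read by CellTiter-Glo luminescence after 30 min at room temperature; AC50 came from Hill-equation concentration-response fits.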

[9] = Cell Viability - LYMP2-019 (AID 973); details: LYMP2-019 lymphoblastoid cell line viability; series mostly up to 92.2 µM;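 also: 0% = DMSO alone and full effect = 92 µM tetraoctylammonium bromide; nearly all actives have a fitted effect of over 55% in size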
Method in brief: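 Human lymphoblastoid cells were seeded at 2500 cells/well, preincubated 5 hr at 37 C, then exposed to compounds for 24 hr at 37 C in complete medium. Intracellular ATP was measured by CellTiter-Glo luminescence; AC50 from Hill fits.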

[10] = Cell Viability - LYMP2-012 (AID 982); details: LYMP2-012 lymphoblastoid cell viability qHTS; series mostly up to 92.2 µM;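 also: cellular ATP by luciferase luminescence where a drop means cytotoxicity; cells exposed to compound for one day before reading; 0% = DMSO only and full loss = 92 µM tetraoctylammonium bromide; nearly all actives have a fitted effect of over 55% in size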
[11] = Cell Viability - LYMP2-020 (AID 986); details: series mostly up to 92.2 µM;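 also: plate controls were DMSO only for no effect and tetraoctylammonium bromide at 92 µM for full effect; nearly all actives have a fitted effect of over 55% in size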
Method in brief: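 Human lymphoblastoid cells, 2500/well, were pre-incubated 5 hr at 37 C, then exposed to compounds for 24 hr at 37 C in complete medium. Intracellular ATP was read by CellTiter-Glo luminescence, and AC50 was derived by Hill fitting of concentration-response data.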

[12] = Cell Viability - LYMP2-022 (AID 987); details: LYMP2-022 lymphoblastoid cell viability; series mostly up to 92.2 µM
Method in brief: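 Human lymphoblastoid cells, 2500/well, preincubated 5 hr at 37 C, then exposed to compounds over a concentration range for 24 hr at 37 C in complete medium. Viability read as intracellular ATP by CellTiter-Glo luminescence after 30 min at room temperature; AC50 from Hill fits.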

[13] = Cell Viability - LYMP2-026 (AID 989); details: LYMP2-026 lymphoblastoid cell viability, qHTS; series mostly up to 92.2 µM; also: % is scaled to controls: 0 for no effect and ±100 for the full control effect; nearly all actives have a fitted effect of over 50% in size
Method in brief: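 Human lymphoblastoid cells (2500/well) in complete medium were preincubated 5 hr at 37 C, then exposed to compounds for 24 hr at 37 C. Cellular ATP was read by CellTiter-Glo luminescence; AC50 from Hill-equation fits of concentration-response data.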

[14] = Cell Viability - LYMP1-002 - Assay at 40 hr (AID 994); details: LYMP1-002 lymphoblastoid cell viability; series mostly up to 92.2 µM;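 also: 0% = DMSO only and full inhibition = 92 µM tetraoctylammonium bromide; nearly all actives have a fitted effect of over 60% in size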
Method in brief: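 Human lymphoblastoid cells, 2500/well in complete medium, were preincubated 5 hr at 37 C, then exposed to compounds for 40 hr at 37 C. Intracellular ATP was read by CellTiter-Glo luminescence after 30 min at room temperature; AC50 from Hill-equation fits.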

[15] = qHTS assay for small molecule agonists of retinoid X receptor alpha signaling (AID 588544; calls by dose curve); details: HEK293T RXRa-UAS-bla, beta-lactamase reporter, 18 h; 530 nm emission
[16] = biological target: Retinoic acid receptor RXR-alpha (Homo sapiens) (UniProt P19793); assay: as above; details: HEK293T RXRa-UAS-bla, beta-lactamase reporter, 18 h; series mostly up to 76.7 µM
[17] = qHTS assay for small molecule antagonists of retinoid X receptor alpha signaling (AID 588546; active = well fitted inhibition curve with a large enough effect in the signal ratio, with a control signal flat, not every such curve was filed as active; the % refers to the signal ratio;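 also: cells stimulated with 9-cis-retinoic acid as agonist; % is scaled to controls: 0 for no effect and ±100 for the full control effect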); details: HEK293T RXRa-UAS-bla, beta-lactamase ratio, antagonist mode; measured here: W530 green channel, cytotoxicity proxy
Method in brief: (§1)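 Beta-lactamase reporter inhibition, read as CCF4 fluorescence ratio (ex 405, em 460/530 nm) after 2 h at RT. HEK293T UAS-bla cells, 2500/well, were stimulated with 9-cis-RA at 500 or 100 nM final alongside test compound for 18 h at 37 C.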

[18] = biological target: Retinoic acid receptor RXR-alpha (Homo sapiens) (UniProt P19793); assay: as above; details: HEK293T RXRa-UAS-bla, beta-lactamase ratio, antagonist mode
Method in brief: as §1

[19] = biological target: Voltage-gated inwardly rectifying potassium channel KCNH2 (Homo sapiens) (UniProt Q12809); assay: qHTS Assay for Small Molecule Inhibitors of the Human hERG Channel Activity (AID 588834); details: U2OS BacMam hERG, FluxOR thallium flux fluorescence; series mostly up to 92.2 µM;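 also: top concentration of the series differs between compounds; % is scaled to controls: 0 for no effect and ±100 for the full control effect; lower thallium flux fluorescence means stronger hERG block; nearly all actives have a fitted effect of over 50% in size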
Method in brief: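 U2OS cells transduced with hERG via BacMam (MOI ~100), plated 2000/well, loaded with FluxOR thallium dye, compound ~10 min, then stimulation buffer; fluorescence decrease read kinetically; AC50 from Hill fits.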

[20] = biological target: Thyroid hormone receptor beta (Homo sapiens) (UniProt P10828); assay: qHTS assay for small molecule agonists of thyroid hormone receptor beta signaling (AID 588545; calls by dose curve;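 also: 0% = DMSO only and 100% = 10 nM T3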); details: TR-UAS-bla GripTite HEK 293, beta-lactamase ratio, agonist mode, 18 h; series mostly up to 76.7 µM
Method in brief: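 TR-UAS-bla-GripTite HEK 293 cells in medium with 2% charcoal/dextran FBS, 0.1 mM NEAA and 1 mM sodium pyruvate were treated with titrated compounds for 18 hrs at 37 C. Beta-lactamase reporter was read with CCF4 dye (ex 405, em 460/530 nm); EC50 from Hill fits.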

Chain of Retinoic acid receptor RXR-alpha (Homo sapiens) (P19793 whole entry, looked up): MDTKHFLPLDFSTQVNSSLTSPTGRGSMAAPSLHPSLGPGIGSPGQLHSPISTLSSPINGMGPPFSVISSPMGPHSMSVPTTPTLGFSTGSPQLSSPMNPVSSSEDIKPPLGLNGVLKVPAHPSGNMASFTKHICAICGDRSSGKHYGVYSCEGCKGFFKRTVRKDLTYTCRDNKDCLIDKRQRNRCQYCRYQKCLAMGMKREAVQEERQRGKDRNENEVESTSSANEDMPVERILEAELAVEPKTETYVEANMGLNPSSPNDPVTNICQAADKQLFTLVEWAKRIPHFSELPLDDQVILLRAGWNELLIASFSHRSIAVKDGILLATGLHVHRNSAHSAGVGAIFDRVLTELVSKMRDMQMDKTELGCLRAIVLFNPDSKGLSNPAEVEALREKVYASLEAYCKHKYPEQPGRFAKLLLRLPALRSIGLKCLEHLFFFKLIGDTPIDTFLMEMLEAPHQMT
Chain of Thyroid hormone receptor beta (Homo sapiens) (P10828 whole entry, looked up): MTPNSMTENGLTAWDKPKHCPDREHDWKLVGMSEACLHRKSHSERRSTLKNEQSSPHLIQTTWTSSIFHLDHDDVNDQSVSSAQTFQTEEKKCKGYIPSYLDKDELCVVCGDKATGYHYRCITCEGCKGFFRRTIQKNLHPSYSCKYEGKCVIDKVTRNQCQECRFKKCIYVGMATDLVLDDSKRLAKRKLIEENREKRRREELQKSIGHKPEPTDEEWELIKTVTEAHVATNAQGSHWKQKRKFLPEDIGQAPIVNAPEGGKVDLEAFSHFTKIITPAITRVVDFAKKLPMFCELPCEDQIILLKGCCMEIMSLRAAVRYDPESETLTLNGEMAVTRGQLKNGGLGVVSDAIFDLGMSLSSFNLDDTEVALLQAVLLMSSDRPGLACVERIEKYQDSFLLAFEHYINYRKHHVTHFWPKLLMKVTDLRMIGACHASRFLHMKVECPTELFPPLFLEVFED
Chain of Voltage-gated inwardly rectifying potassium channel KCNH2 (Homo sapiens) (Q12809 whole entry, looked up): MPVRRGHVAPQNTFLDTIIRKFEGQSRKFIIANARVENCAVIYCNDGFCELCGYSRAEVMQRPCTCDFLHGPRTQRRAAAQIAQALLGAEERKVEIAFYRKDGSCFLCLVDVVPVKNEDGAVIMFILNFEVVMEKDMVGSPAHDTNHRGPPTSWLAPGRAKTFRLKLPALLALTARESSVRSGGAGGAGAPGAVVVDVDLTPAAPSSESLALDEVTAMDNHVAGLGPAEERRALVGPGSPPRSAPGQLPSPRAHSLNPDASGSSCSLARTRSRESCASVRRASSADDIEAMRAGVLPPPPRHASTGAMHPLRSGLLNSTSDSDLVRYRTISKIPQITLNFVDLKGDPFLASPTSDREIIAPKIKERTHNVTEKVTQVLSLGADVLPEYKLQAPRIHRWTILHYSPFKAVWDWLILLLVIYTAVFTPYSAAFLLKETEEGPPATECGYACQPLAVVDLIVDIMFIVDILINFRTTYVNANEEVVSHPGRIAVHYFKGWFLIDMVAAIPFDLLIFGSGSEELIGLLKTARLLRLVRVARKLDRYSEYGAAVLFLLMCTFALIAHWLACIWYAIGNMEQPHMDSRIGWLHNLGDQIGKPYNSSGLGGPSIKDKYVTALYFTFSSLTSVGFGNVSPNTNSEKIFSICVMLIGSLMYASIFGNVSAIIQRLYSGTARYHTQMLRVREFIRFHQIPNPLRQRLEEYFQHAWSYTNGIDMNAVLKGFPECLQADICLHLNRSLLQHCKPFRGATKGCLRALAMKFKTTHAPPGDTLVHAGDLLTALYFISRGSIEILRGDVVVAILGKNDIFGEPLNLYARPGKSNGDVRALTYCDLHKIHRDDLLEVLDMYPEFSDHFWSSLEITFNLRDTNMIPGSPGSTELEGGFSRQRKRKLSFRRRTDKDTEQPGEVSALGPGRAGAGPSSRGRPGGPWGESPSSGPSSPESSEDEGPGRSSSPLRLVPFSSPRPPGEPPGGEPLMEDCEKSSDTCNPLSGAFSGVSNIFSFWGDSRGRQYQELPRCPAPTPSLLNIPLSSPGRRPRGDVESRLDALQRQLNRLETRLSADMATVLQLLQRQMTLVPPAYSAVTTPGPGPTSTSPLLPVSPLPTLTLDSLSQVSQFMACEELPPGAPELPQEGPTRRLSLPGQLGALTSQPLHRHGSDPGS

COc1ccc(C=O)cc1
-0.469%: max response [15]
inactive: Potency [1] > 92 µM | Potency [2] > 92 µM | Potency [3] > 92 µM | Potency [4] > 92 µM | Potency [5] | Potency [6] | outcome [7] | Potency [8] | Potency [9] | Potency [10] | Potency [11] | Potency [12] | Potency [13] | Potency [14] | outcome [16] | max response [18] 14.5% | Potency [19]
3.67%: max response [17]

Nc1ccc(Cc2ccc(N)cc2)cc1
7.13%: max response [15]
-3.16% and 6.7%: max response [17]
inactive: Potency [1] > 92 µM | Potency [2] > 92 µM | Potency [3] > 92 µM | Potency [4] > 92 µM | Potency [5] | Potency [6] | outcome [7] | Potency [8] | Potency [9] | Potency [13] | Potency [14] | outcome [16] | Potency [20] | max response [18] -0.525% and -18.2% | Potency [19]

CCCCC(=O)Cl
-18.9%: max response [15]
-10.8%: max response [17]
inactive: Potency [1] > 92 µM | Potency [2] > 92 µM | Potency [3] > 92 µM | Potency [4] > 92 µM | Potency [5] | Potency [6] | outcome [7] | Potency [8] | Potency [9] | Potency [10] | Potency [11] | Potency [12] | Potency [13] | Potency [14] | outcome [16] | Potency [20] | max response [18] -9.41% | Potency [19]

Nc1cc(Cl)cc(C(=O)O)c1Cl
0.823% and -3.03%: max response [17]
-12.3% and -7.66%: max response [15]
inactive: Potency [1] > 92 µM | Potency [2] > 92 µM | Potency [3] > 92 µM | Potency [4] > 92 µM | Potency [5] | Potency [6] | outcome [7] | Potency [8] | Potency [9] | Potency [10] | Potency [11] | Potency [12] | Potency [13] | Potency [14] | outcome [16] | Potency [20] | max response [18] 5.23% and 3.9% | Potency [19]

CCCCOC(C)=O
6.81%: max response [15]
inactive: Potency [1] > 92 µM | Potency [2] > 92 µM | Potency [3] > 92 µM | Potency [4] > 92 µM | Potency [5] | Potency [6] | outcome [7] | Potency [8] | Potency [9] | Potency [10] | Potency [11] | Potency [12] | Potency [13] | Potency [14] | outcome [16] | Potency [20] | max response [18] 10.8% | Potency [19]
-8.9%: max response [17]

Nc1cc(Cl)cc(Cl)c1
inactive: Potency [1] > 92 µM | Potency [2] > 92 µM | Potency [3] > 92 µM | Potency [4] > 92 µM | Potency [5] | Potency [6] | outcome [7] | Potency [8] | Potency [9] | Potency [10] | Potency [11] | Potency [12] | Potency [13] | Potency [14] | outcome [16] | Potency [20] | max response [18] 0.872% | Potency [19]
-5.15%: max response [17]
-17%: max response [15]

CC(=O)NNc1ccccc1
-2.14%: max response [17]
inactive: Potency [1] > 92 µM | Potency [2] > 92 µM | Potency [3] > 92 µM | Potency [4] > 92 µM | Potency [5] | Potency [6] | outcome [7] | Potency [8] | Potency [9] | Potency [10] | Potency [11] | Potency [12] | Potency [13] | Potency [14] | Potency [20] | max response [18] -22.9% | Potency [19]

CCN(CC)CCO
3.45%: max response [17]
-4.75%: max response [15]
inactive: Potency [1] > 92 µM | Potency [2] > 92 µM | Potency [3] > 92 µM | Potency [4] > 92 µM | Potency [5] | Potency [6] | outcome [7] | Potency [8] | Potency [9] | Potency [10] | Potency [11] | Potency [12] | Potency [13] | Potency [14] | outcome [16] | Potency [20] | max response [18] 35.6% | Potency [19]

O=[N+]([O-])c1ccc2c3c(cccc13)CC2
-3.8% and -0.996%: max response [17]
inactive: Potency [1] > 92 µM | Potency [2] > 92 µM | Potency [3] > 92 µM | Potency [4] > 92 µM | Potency [5] | Potency [6] | outcome [7] | Potency [8] | Potency [9] | Potency [10] | Potency [11] | Potency [12] | Potency [13] | Potency [14] | outcome [16] | Potency [20] | max response [18] 28.1% and 10.3% | Potency [19]
20.4% and -8.69%: max response [15]
